gsp antag – qHTS for Antagonists of gsp, the Etiologic Mutation Responsible for Fibrous Dysplasia/McCune-Albright Syndrome: qHTS. 0.4% of 340,000 active. Potency, µM (titrated, usually from 76.9 µM), hits mostly inhibitors. gsp-mutant cells, cAMP HTRF, 30 min; calls by dose curve; cell line not stated here;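 further: intracellular cAMP measured with PDE inhibitor Ro 20-1724 present during compound exposure; nearly all actives have a fitted effect of over 65% in size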
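HTRF cAMP measurement after 30 min RT detection following 30 min, 37C compound treatment alongside […] (added as 300 uM solution) in G418-selected cells seeded at 2000/well and grown 16–24 h.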
gsp ag – qHTS for Agonist of gsp, the Etiologic Mutation Responsible for Fibrous Dysplasia/McCune-Albright Syndrome: qHTS. gsp mutant cells, cAMP HTRF, 30 min. 0.13% of 340,000 active. Potency, µM (series often up to 76.9 µM), hits mostly activators. AID 624287, 2012; active means well fitted activation curve with a large enough effect; inconclusive means small, poorly fitted or top-dose-only effect, or another doubt; inactive means no such curve, though single readings can be large or run the other way; cell line not stated here;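 further: phosphodiesterase inhibitor Ro 20-1724 added with compounds to block cAMP breakdown; nearly all actives have a fitted effect of over 60% in size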
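Cells stably selected in G418 were plated at 2000/well, grown 16-24 hr, then given compounds in DMSO with the PDE inhibitor […] (300 uM solution added) for 30 min at 37C; cAMP was read by HTRF.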
RXFP1 antagonist – qHTS Assay for Antagonists of the Relaxin Receptor RXFP1; Relaxin receptor 1 (Homo sapiens), Q9HBX9; HEK293-RXFP1, relaxin-stimulated cAMP HTRF, 30 min; hits give low values; activity change, negative = inhibition, % at 57.5 µM; 0.59% of 350,000 active;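 active means activity change of -60% or lower, but not beyond a set lower limit; inconclusive means change between -60% and -40%, or beyond the set limit; inactive means change above -40%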
Target sequence (Q9HBX9 whole entry, looked up): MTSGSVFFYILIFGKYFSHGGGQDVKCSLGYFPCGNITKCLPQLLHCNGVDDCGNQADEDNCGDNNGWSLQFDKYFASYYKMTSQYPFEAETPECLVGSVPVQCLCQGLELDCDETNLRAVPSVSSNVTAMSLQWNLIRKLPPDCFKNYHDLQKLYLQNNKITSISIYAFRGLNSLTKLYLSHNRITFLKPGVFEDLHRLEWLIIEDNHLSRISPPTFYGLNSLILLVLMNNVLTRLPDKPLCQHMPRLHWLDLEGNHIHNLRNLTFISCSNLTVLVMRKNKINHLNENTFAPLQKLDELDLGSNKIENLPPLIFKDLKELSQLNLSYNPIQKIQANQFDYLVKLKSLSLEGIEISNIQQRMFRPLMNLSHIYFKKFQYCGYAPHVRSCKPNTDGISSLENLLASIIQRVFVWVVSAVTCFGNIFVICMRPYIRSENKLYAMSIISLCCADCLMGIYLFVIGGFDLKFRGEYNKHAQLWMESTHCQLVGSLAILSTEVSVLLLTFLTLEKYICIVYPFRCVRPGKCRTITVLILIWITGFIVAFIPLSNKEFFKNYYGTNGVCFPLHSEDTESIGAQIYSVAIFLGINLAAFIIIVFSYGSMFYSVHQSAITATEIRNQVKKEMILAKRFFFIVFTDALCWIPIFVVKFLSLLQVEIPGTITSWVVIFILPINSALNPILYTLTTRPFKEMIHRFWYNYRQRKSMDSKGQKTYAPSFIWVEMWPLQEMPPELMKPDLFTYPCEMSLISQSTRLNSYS
RXFP1 agonist – qHTS Assay for Agonists of the Relaxin Receptor RXFP1; HEK293T-RXFP1 cAMP TR-FRET, 30 min; response scale: percent of porcine relaxin response, buffer zero; Potency, µM (series often up to 57.5 µM), most hits filed as activators; 0.3% of 370,000 active; AID 2676, 2010; active means well fitted activation curve with a large enough effect; inconclusive means small, poorly fitted or top-dose-only effect; further: nearly all actives have a fitted effect of over 60% in size
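HEK293T cells stably expressing RXFP1 were pretreated with the PDE4 inhibitor Ro 20174, exposed to compounds for 30 min at 37C, lysed, and cAMP was read by TR-FRET. Data normalized to buffer (basal) and 29 nM porcine relaxin (100%).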
Large screens that a line does not name were inactive; ! = not active in a repeat. In the library only some 0.9% were active in any assay of this set; here they are far more common.

Nc1nonc1-n1nnc(C(=O)N/N=C/c2ccc3c(c2)OCO3)c1-c1ccccc1	gsp antag 35.5µM
Cc1c(C(=O)OCC2CCCO2)[nH]c2c1C(=O)CC(c1ccc(N(C)C)cc1)C2 (stereo unspecified)	gsp antag 39.8µM
Nc1nonc1-n1nnc(C(=O)N/N=C/c2cccnc2)c1CSc1ccccc1	none
CCN(CC)C(=O)COc1ccc(-c2nnc(N3CCCCC3)c3ccccc23)cc1	none
CCN1CCN(c2ccc(S(=O)(=O)N3CCOCC3)cc2NC(=O)c2ccc(C(F)(F)F)cc2)CC1	none
CC(C)c1ccc(/C=N/n2c(COc3ccccc3)n[nH]c2=S)cc1	gsp antag inconclusive, RXFP1 antagonist -61
C=CCNc1ncnc2c1ncn2C1OC(CO)C(O)C1O (stereo unspecified)	RXFP1 agonist 25µM
O=C(O)CCCCCN1C(=O)/C(=C/c2cn(-c3ccccc3)nc2-c2cccs2)SC1=S	gsp antag 35µM, gsp ag inconclusive (no result: RXFP1 agonist)
COc1cc(C2c3cc4c(cc3OC(N3CCCCC3)C2C)OCO4)cc(OC)c1O (stereo unspecified)	gsp ag inconclusive (no result: RXFP1 agonist)
Cc1c(Cl)cccc1NC(=O)Cn1c(=O)nc(-c2ccccc2)c2ccccc21	none (no result: gsp antag, gsp ag)
Cn1c(=O)c2c(ncn2CC(=O)OCC(=O)c2ccc(F)c(F)c2)n(C)c1=O	none
CCS(=O)(=O)c1ncc(Cl)c(C(=O)Nc2ccc(S(=O)(=O)N3CCCC(C)C3)cc2)n1 (stereo unspecified)	gsp antag inconclusive, RXFP1 antagonist -119
Cc1cccc(CNC(=O)c2oc3c(c2C)-c2nn(Cc4cccc(Cl)c4)cc2CC3)c1	RXFP1 antagonist inconclusive (no result: gsp antag, gsp ag)
CCN1C(=O)/C(=C/c2cn(-c3ccccc3)nc2-c2cccnc2)SC1=S	gsp antag inconclusive (no result: RXFP1 agonist)
COC(=O)c1sccc1NC(=O)CN(C)NS(=O)(=O)c1ccc(Cl)cc1	none
CCCc1cc(-c2n[nH]c(=S)n2-c2cccc(C)c2)cs1	none (no result: gsp antag)
CC(C)(C)c1nc(SCC(=O)c2ccccc2)c2ccccc2n1	RXFP1 antagonist -67
CCOc1ccc(Cn2nnc(C(=O)NCc3ccc(OC)cc3)c2N)cc1	RXFP1 agonist 32µM (no result: RXFP1 antagonist)
CC1=C(C(=O)Nc2cccc(C(=O)N3CCN(c4cccc(C(F)(F)F)c4)CC3)c2)SCCO1	gsp antag 50.1µM
COC(=O)c1sccc1NC(=O)CN(C)NS(=O)(=O)c1ccc(F)cc1	gsp antag 50µM
CN(C)C(=S)SC(=S)N(C)C	none (no result: gsp antag, gsp ag, RXFP1 agonist)
O=C1c2cc(S(=O)(=O)NCCO)ccc2-c2ccc(S(=O)(=O)NCCO)cc21	none
CCN(CC)C(=O)c1ccc2c(=O)n(CCOC)c(=S)[nH]c2c1	none
COc1cc(/C=N/NC(=O)c2ccccn2)ccc1OC(=O)c1ccc(Br)cc1	none
O=C(Nc1ccc(OC(F)F)c(Cl)c1)Nc1ccc2c(c1)OCO2	gsp antag inconclusive
Cc1ccc(NC(=O)Cn2cc(C(=O)C3CC3)c3ccccc32)cc1	RXFP1 agonist 10µM!
CCOc1ccc(C(=O)NCCc2csc(-c3cccc(C)c3)n2)cc1	RXFP1 antagonist inconclusive (no result: gsp antag, gsp ag)
Cc1noc(-c2ccc(-c3noc(-c4ccc(Cl)cc4)n3)cc2)n1	none (no result: gsp antag, gsp ag)
Cc1ccccc1Nc1cc(C(=O)NCc2cccs2)c2ccccc2n1	none (no result: gsp antag, gsp ag)
CC#C[C@]1(O)CC[C@H]2[C@@H]3CCC4=CC(=O)CCC4=C3[C@@H](c3ccc(N(C)C)cc3)C[C@@]21C	gsp antag 35µM (no result: gsp ag)
CCCCNC(=O)Cn1nc(N2CCN(c3ccccc3OC)CC2)ccc1=O	none (no result: gsp antag, gsp ag)
CC(CC(C#N)(c1ccccc1)C(C)C)N(C)C (stereo unspecified)	none (no result: gsp antag, gsp ag, RXFP1 agonist)
CCCn1c(=S)[nH]c2cc(C(=O)N(CCO)Cc3ccccc3)ccc2c1=O	RXFP1 antagonist -75
Cc1nc2sc3c(=O)[nH]nnc3c2c(C)c1Br	gsp antag 50µM, gsp ag inconclusive
CCCCS(=O)(=O)c1oc(-c2ccc(F)cc2)nc1S(=O)(=O)c1ccc(C)cc1	RXFP1 antagonist -72 (no result: gsp antag, gsp ag)
FC(F)(F)c1cccc(Nc2nc3nonc3nc2Nc2ccc(Cl)cc2)c1	RXFP1 antagonist -82.2 (no result: gsp antag, gsp ag)
c1ccc(CCNc2ncnc3ccccc23)cc1	none
CC1(C)SC2C(NC(=O)C(c3ccccc3)S(=O)(=O)O)C(=O)N2C1C(=O)O (stereo unspecified)	none (no result: gsp antag, gsp ag, RXFP1 agonist)
O=C(/C=C/c1ccc(O)c([N+](=O)[O-])c1)c1ccc2ccccc2c1	gsp antag inconclusive
NC(=O)NC1N=C([O][Al])NC1=O (stereo unspecified)	none (no result: gsp antag, gsp ag, RXFP1 agonist)
CCN1CCN(c2cc(-c3ccc(F)cc3)c3c(n2)CCCCCC3)CC1	none (no result: gsp antag, gsp ag, RXFP1 agonist)
COc1cc(NS(=O)(=O)c2ccc(C)cc2C)cc(OC)c1OC	gsp antag 35.5µM, gsp ag inconclusive
O=C(Nc1ccc(Cl)c(Cl)c1)Nc1nnc(-c2ccncc2)s1	none
CCN(CC)C(=O)Cn1cc(SCC(=O)Nc2cc(OC)ccc2OC)c2ccccc21	none (no result: gsp antag, gsp ag)
COC(=O)C1C(=O)c2c([nH]c(C(=O)OC3CCCC3C)c2C)CC1C (stereo unspecified)	RXFP1 antagonist -62.7
COc1ccc(N2CCN(C(=O)c3nc4nc(C)cc(C)n4n3)CC2)cc1	none
S=c1[nH]ccc2ccccc12	gsp ag 5µM (no result: RXFP1 agonist)
O=C(Nc1ccc2nc(SCC(=O)N3CCOCC3)sc2c1)c1cccc(Cl)c1	RXFP1 antagonist -82 (no result: gsp antag, gsp ag)
COc1ccc(/C=C2\SC(=S)N(NS(=O)(=O)c3ccccc3)C2=O)c(OC)c1	gsp antag inconclusive, RXFP1 antagonist -68.2
C=CCNCCOCCOc1ccc(Cl)cc1C(C)(C)C	gsp ag inconclusive
COc1cc2nc(Nc3ccc(C)c(Cl)c3)nc(N)c2cc1OC	none
COc1ccc2cc(CCN3C(=O)c4ccccc4C3=O)c(=O)[nH]c2c1	gsp ag 11µM, RXFP1 agonist inconclusive (no result: RXFP1 antagonist)
CCOc1cc(/C=C2\SC(=S)N(NS(=O)(=O)c3ccccc3)C2=O)ccc1O	gsp antag 25.1µM
CC(C)c1ccc(NC(=O)Cn2c(=O)oc3cc(S(=O)(=O)N4CCCC4)ccc32)cc1	none (no result: gsp antag, gsp ag, RXFP1 antagonist)
Fc1ccc(C(c2ccc(F)cc2)N2CCNCC2)cc1	none (no result: gsp antag, gsp ag, RXFP1 agonist)
COc1ccc(Cc2nc3c4cnn(-c5ccccc5Br)c4ncn3n2)cc1	none (no result: gsp antag, gsp ag)
O=C(Nc1ccc(N2CCOCC2)c(Cl)c1)c1ccc2c(c1)OCCO2	none
CCOc1ccc(-c2nnc(N3CCCCC3)c3ccccc23)cc1	gsp antag 50.1µM
O=C(Nc1ccc2nc(SCC(=O)N3CCCC3)sc2c1)c1ccc(Br)cc1	none (no result: gsp antag, gsp ag)
CC1(C)NC(=O)N(CC(=O)OCC(=O)c2ccc(Br)s2)C1=O	gsp ag 10µM (no result: RXFP1 agonist)

Assay outcomes deposited in PubChem BioAssay by National Center for Advancing Translational Sciences (NCATS).
